Here are results for one sequence from article PMC7862700, “An all-to-all approach to the identification of sequence-specific readers for epigenetic DNA modifications on cytosine”.

Common to all, as to assay: DAPPL (digital affinity profiling via proximity ligation, sequencing); 10 mM Tris-HCl pH 7.5, 50 mM NaCl, 1 mM DTT, 4% glycerol, room temperature, 30 min; GST-TFs on glutathione beads, 16-mer random dsDNA library, 0.1% formaldehyde crosslink after washing; high values mean tight binding
Common to all, as to conditions: protein: recombinant; tags: N-terminal GST; dsDNA, one strand shown

For one assay, the target named is T1, ELK1 (Homo sapiens, UniProt P19419 1-428).
T1 sequence: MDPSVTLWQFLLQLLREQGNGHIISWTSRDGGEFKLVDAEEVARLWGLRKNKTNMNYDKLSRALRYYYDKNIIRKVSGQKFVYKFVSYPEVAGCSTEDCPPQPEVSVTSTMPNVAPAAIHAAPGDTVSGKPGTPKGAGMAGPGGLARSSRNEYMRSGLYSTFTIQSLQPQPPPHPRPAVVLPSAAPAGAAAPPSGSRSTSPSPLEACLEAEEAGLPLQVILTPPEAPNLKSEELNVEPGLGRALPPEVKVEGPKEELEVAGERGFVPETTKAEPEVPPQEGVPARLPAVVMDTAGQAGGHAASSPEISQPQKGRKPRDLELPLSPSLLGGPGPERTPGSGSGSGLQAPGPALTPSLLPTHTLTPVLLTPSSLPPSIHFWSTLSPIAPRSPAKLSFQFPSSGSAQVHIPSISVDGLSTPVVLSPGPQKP
The method, boiled down: (§1)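 Each value of binding signal is a hexamer's read frequency for a factor divided by the same hexamer's frequency in the tag-only sample. Barcoded, bead-captured GST fusions of human transcription factors made in yeast were pooled with that sample and incubated with 200 nmole of a random double-stranded 16-mer DNA library in Tris/NaCl/DTT/glycerol buffer at room temperature for 30 min. Washing, 0.1% formaldehyde crosslinking, proximity ligation, PCR and Illumina NextSeq500 sequencing followed.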

A further assay concerns the target T2, GABPA (Homo sapiens, UniProt Q06546 1-454).
T2 sequence: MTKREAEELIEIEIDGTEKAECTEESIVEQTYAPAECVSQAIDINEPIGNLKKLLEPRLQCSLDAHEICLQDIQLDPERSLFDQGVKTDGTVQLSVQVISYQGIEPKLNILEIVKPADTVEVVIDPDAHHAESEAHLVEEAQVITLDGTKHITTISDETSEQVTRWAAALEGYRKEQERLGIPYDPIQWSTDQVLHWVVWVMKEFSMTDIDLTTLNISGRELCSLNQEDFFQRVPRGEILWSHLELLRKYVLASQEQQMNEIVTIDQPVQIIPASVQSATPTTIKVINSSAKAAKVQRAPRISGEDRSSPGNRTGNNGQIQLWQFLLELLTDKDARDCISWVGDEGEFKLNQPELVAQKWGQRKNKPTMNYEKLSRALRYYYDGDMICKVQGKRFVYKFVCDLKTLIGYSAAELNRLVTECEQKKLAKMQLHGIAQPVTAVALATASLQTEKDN
A digest of the protocol:
as §1

The target in a further assay is T3, ERG (Homo sapiens, UniProt P11308 1-479).
T3 sequence: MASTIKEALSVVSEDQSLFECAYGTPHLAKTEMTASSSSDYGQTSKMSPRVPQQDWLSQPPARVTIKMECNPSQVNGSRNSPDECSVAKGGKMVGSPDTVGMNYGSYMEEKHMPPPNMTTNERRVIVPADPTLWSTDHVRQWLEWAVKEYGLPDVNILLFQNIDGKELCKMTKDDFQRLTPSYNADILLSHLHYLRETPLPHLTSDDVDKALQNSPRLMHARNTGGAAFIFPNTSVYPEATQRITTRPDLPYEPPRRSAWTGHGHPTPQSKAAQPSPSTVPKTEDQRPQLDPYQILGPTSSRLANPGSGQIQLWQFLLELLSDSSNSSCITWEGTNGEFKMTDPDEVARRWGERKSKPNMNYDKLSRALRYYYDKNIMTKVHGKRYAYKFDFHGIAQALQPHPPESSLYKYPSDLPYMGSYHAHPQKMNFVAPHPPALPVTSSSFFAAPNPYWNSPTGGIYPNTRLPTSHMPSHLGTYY
A digest of the protocol:
as §1

Another assay addresses ELF1 (Homo sapiens, UniProt P32519 1-619). A digest of the protocol:
as §1

A further assay has as its target T4, EHF (Homo sapiens, UniProt Q9NZC4 1-300).
T4 sequence: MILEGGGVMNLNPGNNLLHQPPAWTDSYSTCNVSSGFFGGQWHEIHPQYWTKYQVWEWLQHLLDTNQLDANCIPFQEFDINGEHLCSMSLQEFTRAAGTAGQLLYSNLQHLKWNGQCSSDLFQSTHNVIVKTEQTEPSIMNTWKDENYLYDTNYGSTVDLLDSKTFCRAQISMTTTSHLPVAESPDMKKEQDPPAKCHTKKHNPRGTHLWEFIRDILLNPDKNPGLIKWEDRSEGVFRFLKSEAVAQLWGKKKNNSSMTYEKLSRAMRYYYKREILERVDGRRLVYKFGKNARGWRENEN
The method, boiled down:
as §1

For another assay, the target named is SPI1 (Homo sapiens, UniProt P17947 1-270). The method, boiled down: as §1
A further assay addresses SPIB (Homo sapiens, UniProt Q01892 1-262). The method, boiled down: as §1
In a further assay the target is T5, SPIC (Homo sapiens, UniProt Q8N5J4 1-248).
T5 sequence: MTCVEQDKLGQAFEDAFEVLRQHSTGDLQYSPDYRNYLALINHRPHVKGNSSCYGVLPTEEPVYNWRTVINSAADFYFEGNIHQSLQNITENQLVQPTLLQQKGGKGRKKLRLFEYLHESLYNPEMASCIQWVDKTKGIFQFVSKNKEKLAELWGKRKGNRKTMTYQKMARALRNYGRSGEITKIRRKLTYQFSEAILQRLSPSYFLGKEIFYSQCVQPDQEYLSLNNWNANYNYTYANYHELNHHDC
The method, boiled down: as §1

Another assay deals with ELF4 (Homo sapiens, UniProt Q99607 1-663). A digest of the protocol: as §1
Chain of ELF4 (Q99607 whole entry): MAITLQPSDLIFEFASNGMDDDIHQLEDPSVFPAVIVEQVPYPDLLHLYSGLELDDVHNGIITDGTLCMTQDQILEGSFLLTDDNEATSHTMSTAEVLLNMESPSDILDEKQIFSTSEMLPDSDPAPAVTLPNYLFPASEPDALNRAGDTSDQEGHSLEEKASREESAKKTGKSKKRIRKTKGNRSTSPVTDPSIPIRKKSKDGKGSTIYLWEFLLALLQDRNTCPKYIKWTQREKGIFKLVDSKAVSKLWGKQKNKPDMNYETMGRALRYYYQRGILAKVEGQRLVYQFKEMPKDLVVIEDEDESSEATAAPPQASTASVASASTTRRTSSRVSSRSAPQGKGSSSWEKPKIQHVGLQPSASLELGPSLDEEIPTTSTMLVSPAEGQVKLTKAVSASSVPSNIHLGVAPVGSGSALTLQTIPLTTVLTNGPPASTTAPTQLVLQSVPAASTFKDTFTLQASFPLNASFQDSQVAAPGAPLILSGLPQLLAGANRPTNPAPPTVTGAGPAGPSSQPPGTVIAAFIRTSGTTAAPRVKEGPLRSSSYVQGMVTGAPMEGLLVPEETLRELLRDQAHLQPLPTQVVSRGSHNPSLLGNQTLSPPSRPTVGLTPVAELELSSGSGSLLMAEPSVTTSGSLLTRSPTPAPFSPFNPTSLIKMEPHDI
For a further assay, the target named is T6, ELK4 (Homo sapiens, UniProt P28324-2 1-405).
T6 sequence: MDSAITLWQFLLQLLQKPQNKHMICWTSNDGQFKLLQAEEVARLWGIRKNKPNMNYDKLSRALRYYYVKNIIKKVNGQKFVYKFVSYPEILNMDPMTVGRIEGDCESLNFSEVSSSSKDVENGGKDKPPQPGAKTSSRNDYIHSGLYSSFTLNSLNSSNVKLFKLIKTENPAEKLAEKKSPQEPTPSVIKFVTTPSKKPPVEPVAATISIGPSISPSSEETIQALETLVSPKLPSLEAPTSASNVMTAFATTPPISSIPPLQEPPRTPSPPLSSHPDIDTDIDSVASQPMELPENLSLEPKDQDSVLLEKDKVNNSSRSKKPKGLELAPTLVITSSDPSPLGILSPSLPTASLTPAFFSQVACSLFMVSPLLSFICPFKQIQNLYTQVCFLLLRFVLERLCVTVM
The method, boiled down: as §1

The target of the next assay is T7, ELF3 (Homo sapiens, UniProt P78545 1-371).
T7 sequence: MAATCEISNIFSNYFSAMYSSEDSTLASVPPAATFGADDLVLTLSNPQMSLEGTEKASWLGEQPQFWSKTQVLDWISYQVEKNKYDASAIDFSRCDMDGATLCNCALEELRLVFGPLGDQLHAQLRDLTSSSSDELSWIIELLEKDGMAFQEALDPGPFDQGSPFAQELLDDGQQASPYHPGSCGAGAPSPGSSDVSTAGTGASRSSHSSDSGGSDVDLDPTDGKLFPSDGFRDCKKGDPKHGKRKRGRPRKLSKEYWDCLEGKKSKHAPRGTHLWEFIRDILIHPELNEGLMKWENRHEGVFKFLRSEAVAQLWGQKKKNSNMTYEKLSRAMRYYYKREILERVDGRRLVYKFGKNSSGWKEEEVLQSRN
The method, boiled down: as §1

The target of the next assay is ETV1 (Homo sapiens, UniProt P50549 1-477). A digest of the protocol: as §1
Chain of ETV1 (P50549 whole entry): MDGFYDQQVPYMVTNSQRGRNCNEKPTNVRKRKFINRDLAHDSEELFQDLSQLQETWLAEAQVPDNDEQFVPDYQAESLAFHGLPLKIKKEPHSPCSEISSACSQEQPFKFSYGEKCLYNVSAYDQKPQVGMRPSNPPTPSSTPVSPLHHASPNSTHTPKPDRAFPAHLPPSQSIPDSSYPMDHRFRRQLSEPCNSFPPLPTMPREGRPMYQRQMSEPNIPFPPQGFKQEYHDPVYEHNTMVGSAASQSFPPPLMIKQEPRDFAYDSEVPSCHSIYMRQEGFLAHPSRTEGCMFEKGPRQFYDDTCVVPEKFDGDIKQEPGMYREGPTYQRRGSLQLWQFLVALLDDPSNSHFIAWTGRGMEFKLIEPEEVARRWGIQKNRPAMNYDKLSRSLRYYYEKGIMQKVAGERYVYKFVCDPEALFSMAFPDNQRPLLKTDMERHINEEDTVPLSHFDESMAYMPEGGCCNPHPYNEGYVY
The next assay concerns the target T8, ERF (Homo sapiens, UniProt P50548 1-548).
T8 sequence: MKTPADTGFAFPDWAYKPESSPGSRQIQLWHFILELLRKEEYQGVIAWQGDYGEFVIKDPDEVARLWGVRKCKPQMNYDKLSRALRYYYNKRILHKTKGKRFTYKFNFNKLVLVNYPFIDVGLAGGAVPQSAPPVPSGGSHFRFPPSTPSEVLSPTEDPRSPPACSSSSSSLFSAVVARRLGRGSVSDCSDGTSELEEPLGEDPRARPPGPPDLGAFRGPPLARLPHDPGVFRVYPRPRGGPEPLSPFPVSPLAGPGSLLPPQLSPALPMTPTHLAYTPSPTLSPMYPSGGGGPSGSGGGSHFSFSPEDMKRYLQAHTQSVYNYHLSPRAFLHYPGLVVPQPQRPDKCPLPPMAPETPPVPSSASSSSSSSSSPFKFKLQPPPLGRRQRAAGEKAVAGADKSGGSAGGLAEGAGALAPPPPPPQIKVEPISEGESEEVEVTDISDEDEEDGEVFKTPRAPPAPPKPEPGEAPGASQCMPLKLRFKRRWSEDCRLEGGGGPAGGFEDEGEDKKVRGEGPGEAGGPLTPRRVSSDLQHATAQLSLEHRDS
The method, boiled down:
as §1

The target in a further assay is T9, ETV3L (Homo sapiens, UniProt Q6ZN32 1-361).
T9 sequence: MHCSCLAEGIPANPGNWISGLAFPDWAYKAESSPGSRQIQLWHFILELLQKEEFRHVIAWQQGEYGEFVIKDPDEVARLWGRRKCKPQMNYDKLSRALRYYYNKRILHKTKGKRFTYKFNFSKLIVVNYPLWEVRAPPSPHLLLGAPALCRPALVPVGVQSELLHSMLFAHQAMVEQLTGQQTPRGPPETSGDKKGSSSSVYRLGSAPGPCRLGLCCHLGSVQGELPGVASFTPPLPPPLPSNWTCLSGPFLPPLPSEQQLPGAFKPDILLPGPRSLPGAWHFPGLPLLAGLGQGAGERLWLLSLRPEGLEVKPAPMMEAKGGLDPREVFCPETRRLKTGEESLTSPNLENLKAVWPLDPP
A digest of the protocol:
as §1

Another assay addresses T10, ETS2 (Homo sapiens, UniProt P15036 1-469).
T10 sequence: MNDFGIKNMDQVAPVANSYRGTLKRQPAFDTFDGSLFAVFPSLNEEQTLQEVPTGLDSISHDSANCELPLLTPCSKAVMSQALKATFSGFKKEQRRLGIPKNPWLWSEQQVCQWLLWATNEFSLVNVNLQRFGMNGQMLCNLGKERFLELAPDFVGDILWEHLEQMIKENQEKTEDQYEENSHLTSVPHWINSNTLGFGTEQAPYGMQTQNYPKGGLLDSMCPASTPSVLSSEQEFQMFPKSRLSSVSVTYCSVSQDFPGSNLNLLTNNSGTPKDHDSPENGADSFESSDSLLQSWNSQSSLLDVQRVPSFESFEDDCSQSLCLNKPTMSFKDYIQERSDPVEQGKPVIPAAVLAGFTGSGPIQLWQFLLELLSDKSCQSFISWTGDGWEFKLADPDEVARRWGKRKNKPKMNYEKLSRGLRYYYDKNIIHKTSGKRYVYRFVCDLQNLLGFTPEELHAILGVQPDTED
The method, boiled down: as §1

The target of the next assay is T11, SPDEF (Homo sapiens, UniProt O95238 1-335).
T11 sequence: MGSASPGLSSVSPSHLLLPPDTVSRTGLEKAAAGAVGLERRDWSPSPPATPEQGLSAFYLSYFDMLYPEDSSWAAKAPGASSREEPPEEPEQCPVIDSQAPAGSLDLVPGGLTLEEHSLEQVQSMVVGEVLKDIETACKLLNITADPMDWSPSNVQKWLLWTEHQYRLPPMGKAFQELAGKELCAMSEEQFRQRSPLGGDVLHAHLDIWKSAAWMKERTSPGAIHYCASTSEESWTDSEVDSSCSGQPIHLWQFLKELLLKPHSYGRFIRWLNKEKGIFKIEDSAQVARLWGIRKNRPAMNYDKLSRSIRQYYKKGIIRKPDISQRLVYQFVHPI
The method, boiled down: as §1

A further assay concerns the target T12, ETV7 (Homo sapiens, UniProt Q9Y603 1-341).
T12 sequence: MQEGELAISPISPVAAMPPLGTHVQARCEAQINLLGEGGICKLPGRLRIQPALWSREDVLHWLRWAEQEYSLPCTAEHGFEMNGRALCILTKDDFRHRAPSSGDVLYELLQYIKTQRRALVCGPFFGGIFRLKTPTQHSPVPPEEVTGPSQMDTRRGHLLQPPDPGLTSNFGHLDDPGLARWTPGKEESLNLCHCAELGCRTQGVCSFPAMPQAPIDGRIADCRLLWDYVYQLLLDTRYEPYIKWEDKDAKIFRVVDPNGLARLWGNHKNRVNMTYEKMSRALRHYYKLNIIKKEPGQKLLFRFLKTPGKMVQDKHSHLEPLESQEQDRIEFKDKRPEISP
A digest of the protocol: as §1

The target in another assay is T13, ETV3 (Homo sapiens, UniProt P41162-2 1-143).
T13 sequence: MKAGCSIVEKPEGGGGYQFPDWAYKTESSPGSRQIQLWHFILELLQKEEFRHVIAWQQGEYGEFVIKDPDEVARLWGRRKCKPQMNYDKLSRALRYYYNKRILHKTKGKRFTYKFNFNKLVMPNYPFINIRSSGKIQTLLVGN
The method, boiled down:
as §1

In a further assay the target is ETV6 (Homo sapiens, UniProt P41212 1-452). The method, boiled down:
as §1

Chain of ETV6 (P41212 whole entry): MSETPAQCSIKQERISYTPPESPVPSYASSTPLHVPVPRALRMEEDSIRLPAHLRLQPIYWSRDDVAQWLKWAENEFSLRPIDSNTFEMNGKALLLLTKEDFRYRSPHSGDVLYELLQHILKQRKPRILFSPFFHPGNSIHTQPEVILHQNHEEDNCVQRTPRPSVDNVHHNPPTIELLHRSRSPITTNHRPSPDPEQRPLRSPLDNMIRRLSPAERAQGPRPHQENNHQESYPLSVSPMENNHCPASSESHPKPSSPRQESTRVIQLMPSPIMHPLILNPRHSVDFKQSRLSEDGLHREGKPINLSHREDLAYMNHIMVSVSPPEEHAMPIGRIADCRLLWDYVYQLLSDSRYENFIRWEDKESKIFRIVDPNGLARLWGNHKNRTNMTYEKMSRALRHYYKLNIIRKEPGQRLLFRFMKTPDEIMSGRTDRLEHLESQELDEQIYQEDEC
Chain of SPIB (Q01892 whole entry): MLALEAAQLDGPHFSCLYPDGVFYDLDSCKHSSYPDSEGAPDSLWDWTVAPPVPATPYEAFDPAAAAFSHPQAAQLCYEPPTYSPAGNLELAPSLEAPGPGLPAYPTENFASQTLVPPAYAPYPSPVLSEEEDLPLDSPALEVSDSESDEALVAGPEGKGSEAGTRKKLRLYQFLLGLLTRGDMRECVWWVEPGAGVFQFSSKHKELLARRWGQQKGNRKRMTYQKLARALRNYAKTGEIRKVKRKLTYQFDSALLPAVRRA
Chain of ELF1 (P32519 whole entry): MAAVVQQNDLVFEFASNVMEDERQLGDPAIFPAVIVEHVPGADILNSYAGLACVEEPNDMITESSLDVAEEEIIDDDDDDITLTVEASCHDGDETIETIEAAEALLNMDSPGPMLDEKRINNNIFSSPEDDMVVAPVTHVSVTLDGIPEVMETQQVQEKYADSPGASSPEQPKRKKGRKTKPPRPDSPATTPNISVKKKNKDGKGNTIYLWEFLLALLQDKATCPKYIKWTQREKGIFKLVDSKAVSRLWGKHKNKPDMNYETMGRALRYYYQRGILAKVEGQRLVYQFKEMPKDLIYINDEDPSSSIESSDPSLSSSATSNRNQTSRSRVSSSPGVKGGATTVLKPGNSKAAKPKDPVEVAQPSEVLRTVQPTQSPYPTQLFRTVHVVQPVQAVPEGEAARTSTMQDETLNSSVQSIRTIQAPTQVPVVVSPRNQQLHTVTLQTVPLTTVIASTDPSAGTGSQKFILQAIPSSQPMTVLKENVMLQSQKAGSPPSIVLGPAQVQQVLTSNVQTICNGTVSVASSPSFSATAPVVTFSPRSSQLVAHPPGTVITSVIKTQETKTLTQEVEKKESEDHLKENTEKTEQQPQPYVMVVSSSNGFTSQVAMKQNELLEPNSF

Regarding CGTTTA, the binding signal in the assay with ELK1 was 1.08 fold enrichment (6-mer frequency, TF over GST control); in the assay with GABPA it was 1.13 fold enrichment (6-mer frequency, TF over GST control); with ERG, 1.05 fold enrichment (6-mer frequency, TF over GST control); with ELF1 it was 1.06 fold enrichment (6-mer frequency, TF over GST control); in the assay with EHF it was 1.06 fold enrichment (6-mer frequency, TF over GST control); with SPI1, 1.06 fold enrichment (6-mer frequency, TF over GST control). Also, the binding signal is 1.11 fold enrichment (6-mer frequency, TF over GST control) in the assay with SPIB; 1.03 fold enrichment (6-mer frequency, TF over GST control) with SPIC; 1.07 fold enrichment (6-mer frequency, TF over GST control) with ELF4; 1.15 fold enrichment (6-mer frequency, TF over GST control) with ELK4; 1.09 fold enrichment (6-mer frequency, TF over GST control) in the assay with ELF3; 1.12 fold enrichment (6-mer frequency, TF over GST control) with ETV1. In addition, the binding signal with ERF is 1.05 fold enrichment (6-mer frequency, TF over GST control); with ETV3L it was 1.1 fold enrichment (6-mer frequency, TF over GST control); with ETS2 it was 1.16 fold enrichment (6-mer frequency, TF over GST control); with SPDEF it was 1.14 fold enrichment (6-mer frequency, TF over GST control); in the assay with ETV7 it was 1.12 fold enrichment (6-mer frequency, TF over GST control); with ETV3 it was 1.05 fold enrichment (6-mer frequency, TF over GST control). Moreover, the binding signal in the assay with ETV6 was 1.14 fold enrichment (6-mer frequency, TF over GST control).
